Hits are enriched below; roughly 12% of the tested compounds scored in any of these assays.
JMJD2A Tudor – JMJD2A Tudor domain (human) inhibition. O75164. AlphaScreen JMJD2A-Tudor / H3K4me3 peptide binding. Potency, µM (series often up to 114 µM), hits mostly inhibitors. actives 4.4% (n = 390,000). AID 504339; note: nearly all actives have a fitted effect of over 50% in size
Sfp PPTase inh – inhibitors of Bacillus subtilis Sfp phosphopantetheinyl transferase. actives 3.5% (n = 310,000). Biochemical Sfp PPTase activity, qHTS. Q9F4F7. Potency, µM, actives largely listed as inhibitors;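 note: the enzyme is Sfp with the accession as filed and its product quenches rhodamine fluorescence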
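Fluorescence-quenching assay: 15 nM Sfp-PPTase preincubated 15 min at room temperature with compound, then 5 uM rhodamine-CoA and 12.5 uM BHQ-2-labelled YbbR peptide added. Fluorescence (ex 525/em 598 nm) read at start and after 30 min; difference gives rate.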
HP1b chromo inh – HP1-beta chromodomain-methylated histone interaction inhibition; AID 540317; actives 0.56% (n = 390,000); P83916; Potency, µM (titrated, usually from 114 µM), most hits filed as inhibitors; AlphaScreen HP1-beta / biotin-H3K9me3 peptide binding; note: nearly all actives have a fitted effect of over 70% in size
Target sequence (P83916 whole entry, looked up): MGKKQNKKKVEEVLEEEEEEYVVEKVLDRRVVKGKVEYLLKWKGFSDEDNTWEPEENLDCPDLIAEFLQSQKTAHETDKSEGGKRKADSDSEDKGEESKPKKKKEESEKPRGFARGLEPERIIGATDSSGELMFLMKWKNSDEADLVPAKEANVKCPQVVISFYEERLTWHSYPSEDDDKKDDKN
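AlphaScreen: HP1-beta (50 nM) preformed 30 min with biotin-H3(1-18)K9me3 peptide (50 nM) in PBS pH 7.4, 0.01% Tween-20. Compound added for 30 min at RT, then streptavidin donor/nickel chelate acceptor beads (10 ug/mL) for 30 min.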
L3MBTL1 block – L3MBTL1 (human) inhibition | Q9Y468 | AlphaScreen L3MBTL1–H3K9me1 peptide binding | Potency, µM (doses to about 57.1 µM), hits mostly inhibitors | actives 0.66% (n = 230,000); note: nearly all actives have a fitted effect of over 60% in size
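L3MBTL1 50 nM + b-AHA-H3(1-15)K9me1 75 nM, 30 min RT; compound added, 30 min RT; streptavidin donor/Ni-chelate acceptor beads 10 ug/mL each final, 30 min RT dark; AlphaScreen read.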
G9a block – G9a (human) methyltransferase inhibition; AID 504332; Potency, µM (doses to about 102 µM), hits mostly inhibitors; actives 8.8% (n = 350,000); Q96KQ7; G9a H3K9 monomethylation, AlphaScreen, 2 h; note: nearly all actives have a fitted effect of over 75% in size
Target sequence (Q96KQ7 913-1193 limits assumed): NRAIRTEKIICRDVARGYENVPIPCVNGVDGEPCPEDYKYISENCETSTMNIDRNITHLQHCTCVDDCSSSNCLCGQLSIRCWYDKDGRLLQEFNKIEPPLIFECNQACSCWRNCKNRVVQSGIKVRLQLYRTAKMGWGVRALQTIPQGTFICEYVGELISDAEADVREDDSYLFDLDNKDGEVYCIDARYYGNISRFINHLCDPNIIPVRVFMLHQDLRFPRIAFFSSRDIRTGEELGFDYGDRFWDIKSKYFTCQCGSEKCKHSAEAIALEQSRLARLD
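AlphaScreen detection with an anti-monomethyl H3K9 antibody quantified product after a 2 h room-temperature reaction containing 500 nM biotinylated H3K9 peptide, 20 µM SAM and 20 nM enzyme, which had been preincubated 15 min with compound.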
BAZ2B inh – blocks human BAZ2B. actives 4.4% (n = 360,000). Q9UIF8. AID 504333. Potency, µM (highest dose often 114 µM), actives largely listed as inhibitors. AlphaScreen BAZ2B-H3K14Ac peptide displacement; note: nearly all actives have a fitted effect of over 60% in size
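Inhibition is scored as reduced AlphaScreen emission. The BAZ2B/b-H3(5-23)K14Ac complex (50 nM each) in PBS pH 7.4, 0.01% Tween-20 meets compound (up to 110 uM) for 30 min at RT before bead addition.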
A number is an active result; n = inactive; u = inconclusive; x = no result shown; [ ] = dose if it differs, or a comment. Calls come from the whole dose curve; as a rule, active = well fitted curve in the direction sought with a large enough effect; inconclusive = small, poorly fitted or top-dose-only effect, or another doubt; inactive = no such curve, though single readings can be large; an effect the other way counts as inactive or inconclusive.

SMILES	JMJD2A Tudor	Sfp PPTase inh	HP1b chromo inh	L3MBTL1 block	G9a block	BAZ2B inh
CC(=O)OCCOc1nc(NC(C)C)nc(NC(C)C)n1	79µM	n	n	n	u	n
C/C(=N\Nc1ccc(F)cc1F)c1ccc(F)cc1	x	n	x	n	n[0.501 µM]	n
O=C(NCCCN1CCN(c2ccc(F)cc2)CC1)Nc1ccccc1Cl	n	x	n	x	u	u
Cc1ccc(N2C(=O)C3C4C=CC(CNC(=S)N5CCN(c6ccccn6)CC5)(O4)C3C2=O)cc1 (stereo not drawn)	u	28µM	u	x	2.2µM	n
Cc1nn(C(C)C(=O)NNC(=S)Nc2ccc(F)cc2)c(C)c1[N+](=O)[O-] (stereo not drawn)	n	n	n	x	45µM	n
O=[N+]([O-])c1ccc(Cl)c(S(=O)(=O)Nc2ccc(-c3ccc(N4CCOCC4)nn3)cc2)c1	n	x	n	n	u	n
C/C(=N\NC(=O)c1ccc(Cl)cc1)c1ccc(Br)s1	n	n	n	n	n[12.7 µM]	n
CCOC(=O)c1c(C)[nH]c(C=Nc2ccccc2)c1O	x	39.8µM	x	n	u	u
COc1ccc(C(c2c(C)n(C)n(-c3ccccc3)c2=O)c2c(C)n(C)n(-c3ccccc3)c2=O)cc1O	n	n	n	n	n	n
CCOC(=O)c1ccc2c(c1)C1C=CCC1C(C(=O)OCC)N2 (stereo not drawn)	u	45µM	n	u	11µM	45µM
Cc1ccc(NC(=O)/C(C#N)=C(\N)C(Cl)(Cl)Cl)nc1	n	n	n	x	u	56.2µM
CCn1cc(C(=O)NCCc2ccc(C)cc2)c(=O)c2cc(S(=O)(=O)N3CCc4ccccc4C3)ccc21	n	x	n	x	n	x
CC(C)C(c1nnnn1C1CCCCC1)N1CCOCC1 (stereo not drawn)	n	n	n	n	n	x
CN(Cc1ccccc1)c1nc(-c2ccc([N+](=O)[O-])cc2)nc2ccccc12	u	n	n	n	n	u
COc1ccc(C(=O)NC(=S)NNC(=O)c2ccc3ccccc3n2)cc1	50µM	n	n	u	13µM	79µM
CC(=O)n1cc(Nc2ccccc2C(=O)O)c2ccccc21	n	n	n	n	40µM	n
Nc1c(C(=O)O)sc2nc3c(cc12)CCCC3	n	n	n	x	22.4µM	n
CN1CCCN(S(=O)(=O)c2ccccc2)c2nc3ccccc3nc21	n	x	n	n	u	n
c1ccc(N2CCN(c3ccccc3)C2c2ccncc2)cc1	u	79.4µM	n	x	u	u
CCOC(=O)c1c(C)sc(-c2c(-c3ccc(OC)c(F)c3)[nH]c3c2c(=O)[nH]c(=O)n3C)c1O	n	x	n	x	n	n
Cc1cc(OCC(=O)N2CCCC2)ccc1Cl	n	n	n	n	n	n
O=C(Nc1ccc(N2CCCCC2)cc1)c1cccnc1Cl	n	n	n	x	50.1µM	n
COC(=O)c1ccc(Cn2ncc3c4sc(C)cc4n(C)c3c2=O)cc1	n	x	x	x	x	x
C=CCn1c(C)cc(C2=NNC(=Nc3ccc(C)cc3)SC2)c1C	n	79.4µM	n	n	n	n
COc1cccc(CNC(=O)c2ccc3c(c2)nc2n3CCOC2)c1OC	n	x	n	x	n	n
SMILES	JMJD2A Tudor	Sfp PPTase inh	HP1b chromo inh	L3MBTL1 block	G9a block	BAZ2B inh
Cc1ccc(S(=O)(=O)Nc2ccc(N3CCOCC3)cc2)cc1C	u	n	n	x	44.7µM	n
CC(=O)Nc1ccc(S(=O)(=O)N/N=C/c2cccnc2)cc1	n	n	n	x	x	n
CC(=O)/C(=N/Nc1ccccc1C)N1CCOCC1	56.2µM	n	n	n	1µM	n
COc1ccc(NC(=O)Nc2sc(NS(=O)(=O)c3ccccc3)nc2C)cc1	n	44.7µM	n	n	50.1µM	n
Cc1ccc(N2CCN(c3ccc(C)cc3)C2c2cccnc2)cc1	39.8µM	n	u	x	n[12.7 µM]	35.5µM
CC(C)CSC1=NSC2=NC(=O)/C(=C\c3cccs3)C(=N)N12	u	n	n	n	45µM	u
CC1CCCCN1C(=O)c1ccc(OC2CCN(S(=O)(=O)N(C)C)CC2)cc1 (stereo not drawn)	n	n	n	n	n	n
CSc1ccc(S(=O)(=O)NCC(=O)OC(C)C(=O)NCc2ccccc2)cc1[N+](=O)[O-] (stereo not drawn)	n	x	n	n	n	n
O=C(Nc1ccc2[nH]c(=S)sc2c1)Nc1ccccc1F	n	u	n	n	45µM	u
CCOC(=O)c1cc(-c2ccc(F)cc2)n(CCC(=O)Nc2nc3cc(C)c(C)cc3s2)c1C	n	x	n	x	n	n
CC(C)CNc1nc(NC(C)(C)C)nc(Oc2ccc(=O)n(-c3ccccc3)n2)n1	n	x	n	x	n	n
Cc1cc2nc(-c3cccc(NC(=O)COc4ccc(C(C)C)cc4)c3)oc2cc1C	n	x	n	x	n	n
COc1ccc(N2CCN(C(=O)c3cc4c(s3)CCCCC4)CC2)cc1	50µM	x	u	u	u	13µM
COc1cc(O)c2c(=O)c(O)c(-c3ccc(O)c(O)c3)oc2c1	x	n	x	x	x	x
COC(=O)CN1C(C(=O)c2ccccc2)=C(OC(=O)c2ccc(C)cc2)c2ccccc2S1(=O)=O	n	x	n	x	n	n
Cc1ccc(S(=O)(=O)CCC(=O)Nc2nc(-c3ccccn3)cs2)cc1	89µM	x	n	n	n[12.7 µM]	u
Cc1cc(Cl)ccc1NC(=O)Cn1nc(C)c2c(C)n(-c3ccccc3)nc2c1=O	n	x	n	x	n	56µM
O=C(Nc1ccc(C(F)(F)F)cc1)N1CCC(N2CCCCC2)CC1	n	x	n	x	n	n
Cc1cccc(NCc2n[nH]c(=S)n2-c2ccccc2)c1	n	u	n	n	u	u
CCc1ccc(NC(=O)CC2C(=O)N(c3ccc(Cl)cc3)C(=O)N2Cc2cccs2)cc1 (stereo not drawn)	n	x	n	x	u	n
COc1cc(-c2nc3sccn3c2Nc2cccc(C)c2)ccc1O	45µM	x	u	x	11µM	13µM
O=C(N/C(=C/c1cccc(Br)c1)c1nc(=S)[nH][nH]1)c1ccccc1	u	n	u	u	u	u
Clc1cccc(CN2CCc3c([nH]c4ccccc34)C2)c1Cl	22µM	n	u	x	50µM	22µM
Cc1sc2nc(-c3cccnc3)[nH]c(=O)c2c1-c1ccccc1	n	45µM	n	n	11µM	x
Cn1cccc1/C=N/NC(N)=S	n	56µM	n	n	u	u
Nc1c(C(=O)C2CC2)sc2nc3c(cc12)CCC3	n	n	n	n	u	n
CCn1c(C2CCN(Cc3ccccc3)CC2)n[nH]c1=S	3.5µM	n	n	n	n	n
CCN(CC)c1ccc(-c2nc(-c3ccccc3C)no2)cc1[N+](=O)[O-]	n	x	n	x	n	n
CC(=O)c1cccc(S(=O)(=O)NC2CC2)c1	n	n	n	n	45µM	n
